The full data set covers some 7,900 targets. This sample favours those with a hit. About 0.6% of all pairs of compound and target were hits. Unmarked numbers belong to inactive results.
Key:
Experiment in all cases: log2 fold change, soluble protein after heating vs DMSO (PISA); higher = thermal stabilisation; K562 cells, 10 uM, 30 min; active = over 0.2 and 3.5 SD of the protein, either way, in both replicates (recomputed)
[1] = compound: CC1=C(C=C(C=C1)NC(=O)C2=CC(=CC=C2)C(C)(C)C#N)NC3=CC4=C(C=C3)N=CN(C4=O)C
Procedure, shortened: (§1)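 K562 cells at 2×10^6 cells/mL were exposed to 10 μM compound for 30 min, then aliquots were heated for 3 min across 48°C-58°C, pooled, and extracted in PBS containing 0.5% NP-40 at 4°C. The supernatant after 21,000xg for 90 min was taken as soluble protein and measured by TMTpro 16plex LC-MS/MS with channel sums equalised. Thermal stability is reported relative to control samples, with values from duplicates. Fold changes are given on a log2 scale.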

[2] = compound: CC1=C(C=C(C=C1)NC(=O)C2=CC(=CC=C2)N(C)C)NC(=O)C3=CC=C(C=C3)O
Procedure, shortened: as §1

[3] = compound: CC1=CC=C(C=C1)SC2=C3C=C(SC3=CN=C2)C(=O)N
Procedure, shortened: as §1

[4] = compound: CC1=NC(=CC=C1)C2=C(N=C(N2)C(C)(C)C)C3=CC4=NC=CN=C4C=C3
Procedure, shortened: as §1

Nexturastat A = compound: CCCCN(Cc1ccc(C(=O)NO)cc1)C(=O)Nc1ccccc1 [Nexturastat A]
Procedure, shortened: as §1

vemurafenib = compound: CCCS(=O)(=O)Nc1ccc(F)c(C(=O)c2c[nH]c3ncc(-c4ccc(Cl)cc4)cc23)c1F [vemurafenib]
Procedure, shortened: as §1

[5] = compound: CCCS(=O)(=O)Nc1ccc(F)c(C(=O)c2c[nH]c3ncc(Cl)cc23)c1F
Procedure, shortened: as §1

[6] = compound: CCCc1cc(C)[nH]c(=O)c1CNC(=O)c1cc(-c2ccnc(N3CCN(C)CC3)c2)cc2c1cnn2C(C)C
Procedure, shortened: as §1

givinostat = compound: CCN(CC)Cc1ccc2cc(COC(=O)Nc3ccc(C(=O)NO)cc3)ccc2c1 [givinostat]
Procedure, shortened: as §1

barasertib = compound: CCN(CCCOc1ccc2c(Nc3cc(CC(=O)Nc4cccc(F)c4)[nH]n3)ncnc2c1)CCOP(=O)(O)O [barasertib]
Procedure, shortened: as §1

[7] = compound: CC[C@@H]1C(=O)N(C)c2cnc(Nc3ccc(C(=O)NC4CCN(C)CC4)cc3OC)nc2N1C1CCCC1
Procedure, shortened: as §1

volasertib = compound: CC[C@@H]1C(=O)N(C)c2cnc(Nc3ccc(C(=O)N[C@H]4CC[C@H](N5CCN(CC6CC6)CC5)CC4)cc3OC)nc2N1C(C)C [volasertib]
Procedure, shortened: as §1

[8] = compound: CC[C@H](C)N1C=C(C2=C(C=C(C=C21)C3=CN=C(C=C3)N4CCNCC4)C(=O)NCC5=C(C=C(NC5=O)C)C)C
Procedure, shortened: as §1

epoxomicin = compound: CC[C@H](C)[C@@H](C(=O)N[C@@H]([C@@H](C)O)C(=O)N[C@@H](CC(C)C)C(=O)[C@]1(CO1)C)NC(=O)[C@H]([C@@H](C)CC)N(C)C(=O)C [epoxomicin]
Procedure, shortened: as §1

[9] = compound: CCn1c(C(=O)N(C2CC2)C2CC2)cc2c3c(ncn3C)c(Nc3cc(C)n(C)n3)nc21
Procedure, shortened: as §1

[10] = compound: CCn1cc(-c2ccnc3[nH]c(-c4cccc(CN(C)C)c4)cc23)c(-c2ccc(NC(=O)N(C)C)cc2)n1
Procedure, shortened: as §1

[11] = compound: CN(C)CC(=O)Nc1ccc2[nH]c(=O)c3ccccc3c2c1
Procedure, shortened: as §1

rosiglitazone = compound: CN(CCOC1=CC=C(C=C1)C[C@H]2C(=O)NC(=O)S2)C3=CC=CC=N3 (racemic) [rosiglitazone]
Procedure, shortened: as §1

[12] = compound: CN1C2=C(C3=C1C(=O)N(N=C3)CC4=CC(=CC=C4)N)SC(=C2)S(=O)C
Procedure, shortened: as §1

[13] = compound: CN1CCC(CNc2ccc3ncc(-c4cccc(OC(F)(F)F)c4)n3n2)CC1
Procedure, shortened: as §1

Chain of UniProt Q13586 (Q13586 whole entry, looked up): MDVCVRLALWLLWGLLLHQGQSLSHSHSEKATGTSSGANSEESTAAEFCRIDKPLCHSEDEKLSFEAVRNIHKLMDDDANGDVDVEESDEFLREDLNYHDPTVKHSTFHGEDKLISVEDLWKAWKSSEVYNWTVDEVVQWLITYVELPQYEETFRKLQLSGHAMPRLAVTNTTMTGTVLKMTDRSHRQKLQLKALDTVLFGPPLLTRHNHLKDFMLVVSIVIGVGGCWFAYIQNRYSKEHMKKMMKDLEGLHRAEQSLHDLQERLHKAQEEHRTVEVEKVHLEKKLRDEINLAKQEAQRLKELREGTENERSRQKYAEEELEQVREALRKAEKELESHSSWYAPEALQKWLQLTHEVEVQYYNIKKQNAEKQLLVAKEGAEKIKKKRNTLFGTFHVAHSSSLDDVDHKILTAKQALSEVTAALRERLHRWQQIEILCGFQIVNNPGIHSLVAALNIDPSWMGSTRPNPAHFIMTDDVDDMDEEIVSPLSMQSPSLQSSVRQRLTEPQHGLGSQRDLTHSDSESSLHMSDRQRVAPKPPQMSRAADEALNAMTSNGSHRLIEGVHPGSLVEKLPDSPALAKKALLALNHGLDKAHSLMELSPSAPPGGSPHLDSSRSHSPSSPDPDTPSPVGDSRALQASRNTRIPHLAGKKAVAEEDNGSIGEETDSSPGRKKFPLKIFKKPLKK
Chain of UniProt O95926 (O95926 whole entry, looked up): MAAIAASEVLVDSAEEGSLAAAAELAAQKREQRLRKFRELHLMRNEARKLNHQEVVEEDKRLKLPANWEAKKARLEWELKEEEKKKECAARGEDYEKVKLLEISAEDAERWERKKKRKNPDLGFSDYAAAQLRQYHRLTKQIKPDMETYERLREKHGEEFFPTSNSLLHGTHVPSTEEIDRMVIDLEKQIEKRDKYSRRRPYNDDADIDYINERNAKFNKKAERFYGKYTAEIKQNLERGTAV
Chain of UniProt Q9UQ35 (Q9UQ35 whole entry, looked up): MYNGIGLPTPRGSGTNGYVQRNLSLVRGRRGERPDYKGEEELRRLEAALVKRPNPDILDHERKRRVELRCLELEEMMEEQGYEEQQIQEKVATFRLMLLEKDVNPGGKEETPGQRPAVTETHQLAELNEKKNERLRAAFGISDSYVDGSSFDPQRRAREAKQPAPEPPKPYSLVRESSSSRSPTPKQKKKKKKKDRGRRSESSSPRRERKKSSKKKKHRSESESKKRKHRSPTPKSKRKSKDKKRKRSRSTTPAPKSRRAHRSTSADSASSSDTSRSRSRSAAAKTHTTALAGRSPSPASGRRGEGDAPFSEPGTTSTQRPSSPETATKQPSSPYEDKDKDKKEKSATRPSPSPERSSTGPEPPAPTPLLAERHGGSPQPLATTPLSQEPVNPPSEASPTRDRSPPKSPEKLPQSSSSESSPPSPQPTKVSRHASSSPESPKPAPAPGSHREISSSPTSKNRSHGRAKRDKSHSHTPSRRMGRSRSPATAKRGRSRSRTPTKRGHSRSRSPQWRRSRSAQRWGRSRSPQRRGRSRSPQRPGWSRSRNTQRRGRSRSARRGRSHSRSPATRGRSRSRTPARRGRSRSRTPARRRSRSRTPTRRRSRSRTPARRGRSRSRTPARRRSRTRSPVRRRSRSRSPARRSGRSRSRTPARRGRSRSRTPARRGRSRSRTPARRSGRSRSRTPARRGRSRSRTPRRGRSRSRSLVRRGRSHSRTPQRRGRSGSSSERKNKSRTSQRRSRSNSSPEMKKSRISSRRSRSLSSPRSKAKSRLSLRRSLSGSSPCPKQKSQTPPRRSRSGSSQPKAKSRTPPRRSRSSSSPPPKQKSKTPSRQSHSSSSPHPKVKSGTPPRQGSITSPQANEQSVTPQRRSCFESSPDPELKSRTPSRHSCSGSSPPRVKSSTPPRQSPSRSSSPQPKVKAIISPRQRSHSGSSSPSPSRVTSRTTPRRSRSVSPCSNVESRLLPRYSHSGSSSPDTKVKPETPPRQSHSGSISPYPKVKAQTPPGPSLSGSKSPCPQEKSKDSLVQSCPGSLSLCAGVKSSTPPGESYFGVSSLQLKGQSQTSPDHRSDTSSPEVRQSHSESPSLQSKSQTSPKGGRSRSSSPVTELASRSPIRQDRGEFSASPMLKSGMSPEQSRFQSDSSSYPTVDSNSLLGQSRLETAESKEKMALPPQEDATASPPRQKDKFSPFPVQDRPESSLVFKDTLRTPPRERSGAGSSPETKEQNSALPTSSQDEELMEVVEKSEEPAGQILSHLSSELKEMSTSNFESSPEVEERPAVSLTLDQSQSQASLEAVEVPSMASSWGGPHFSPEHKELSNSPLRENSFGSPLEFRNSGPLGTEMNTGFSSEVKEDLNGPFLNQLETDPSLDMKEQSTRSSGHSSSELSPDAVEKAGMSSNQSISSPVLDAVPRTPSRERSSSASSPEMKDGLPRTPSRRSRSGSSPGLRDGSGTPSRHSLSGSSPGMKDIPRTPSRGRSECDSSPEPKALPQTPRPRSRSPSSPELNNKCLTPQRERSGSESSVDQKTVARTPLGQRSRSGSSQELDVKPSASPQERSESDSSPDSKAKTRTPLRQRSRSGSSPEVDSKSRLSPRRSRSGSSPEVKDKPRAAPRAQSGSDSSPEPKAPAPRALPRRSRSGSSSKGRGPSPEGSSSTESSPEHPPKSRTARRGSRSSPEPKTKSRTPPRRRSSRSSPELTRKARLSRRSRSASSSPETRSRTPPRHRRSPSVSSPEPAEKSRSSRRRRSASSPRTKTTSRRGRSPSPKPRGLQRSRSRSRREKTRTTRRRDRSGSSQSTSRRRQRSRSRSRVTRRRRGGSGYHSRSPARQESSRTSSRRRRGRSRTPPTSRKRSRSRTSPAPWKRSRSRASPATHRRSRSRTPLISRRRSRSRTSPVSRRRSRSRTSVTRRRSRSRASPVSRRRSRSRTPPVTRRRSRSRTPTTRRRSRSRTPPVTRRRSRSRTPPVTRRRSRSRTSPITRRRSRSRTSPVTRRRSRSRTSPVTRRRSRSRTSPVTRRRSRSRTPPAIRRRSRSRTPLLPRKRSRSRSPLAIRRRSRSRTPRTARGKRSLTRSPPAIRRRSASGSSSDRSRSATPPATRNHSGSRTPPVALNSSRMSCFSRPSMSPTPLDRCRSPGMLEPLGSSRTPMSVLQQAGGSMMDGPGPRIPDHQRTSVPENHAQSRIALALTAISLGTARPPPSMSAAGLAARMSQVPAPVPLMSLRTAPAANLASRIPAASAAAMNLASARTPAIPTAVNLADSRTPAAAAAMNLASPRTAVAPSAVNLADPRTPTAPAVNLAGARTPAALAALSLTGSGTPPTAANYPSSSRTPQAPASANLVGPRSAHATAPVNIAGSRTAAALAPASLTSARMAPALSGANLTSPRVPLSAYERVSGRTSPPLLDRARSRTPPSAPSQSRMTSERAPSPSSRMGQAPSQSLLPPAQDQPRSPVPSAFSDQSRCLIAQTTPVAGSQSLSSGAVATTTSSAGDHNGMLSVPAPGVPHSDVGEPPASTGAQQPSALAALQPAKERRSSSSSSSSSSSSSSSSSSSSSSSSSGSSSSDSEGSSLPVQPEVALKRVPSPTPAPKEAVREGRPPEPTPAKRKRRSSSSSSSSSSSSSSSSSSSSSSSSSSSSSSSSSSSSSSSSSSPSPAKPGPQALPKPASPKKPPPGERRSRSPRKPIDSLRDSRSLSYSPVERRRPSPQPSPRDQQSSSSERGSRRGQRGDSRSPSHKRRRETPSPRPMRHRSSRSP
Chain of UniProt Q9UDY2 (Q9UDY2 whole entry, looked up): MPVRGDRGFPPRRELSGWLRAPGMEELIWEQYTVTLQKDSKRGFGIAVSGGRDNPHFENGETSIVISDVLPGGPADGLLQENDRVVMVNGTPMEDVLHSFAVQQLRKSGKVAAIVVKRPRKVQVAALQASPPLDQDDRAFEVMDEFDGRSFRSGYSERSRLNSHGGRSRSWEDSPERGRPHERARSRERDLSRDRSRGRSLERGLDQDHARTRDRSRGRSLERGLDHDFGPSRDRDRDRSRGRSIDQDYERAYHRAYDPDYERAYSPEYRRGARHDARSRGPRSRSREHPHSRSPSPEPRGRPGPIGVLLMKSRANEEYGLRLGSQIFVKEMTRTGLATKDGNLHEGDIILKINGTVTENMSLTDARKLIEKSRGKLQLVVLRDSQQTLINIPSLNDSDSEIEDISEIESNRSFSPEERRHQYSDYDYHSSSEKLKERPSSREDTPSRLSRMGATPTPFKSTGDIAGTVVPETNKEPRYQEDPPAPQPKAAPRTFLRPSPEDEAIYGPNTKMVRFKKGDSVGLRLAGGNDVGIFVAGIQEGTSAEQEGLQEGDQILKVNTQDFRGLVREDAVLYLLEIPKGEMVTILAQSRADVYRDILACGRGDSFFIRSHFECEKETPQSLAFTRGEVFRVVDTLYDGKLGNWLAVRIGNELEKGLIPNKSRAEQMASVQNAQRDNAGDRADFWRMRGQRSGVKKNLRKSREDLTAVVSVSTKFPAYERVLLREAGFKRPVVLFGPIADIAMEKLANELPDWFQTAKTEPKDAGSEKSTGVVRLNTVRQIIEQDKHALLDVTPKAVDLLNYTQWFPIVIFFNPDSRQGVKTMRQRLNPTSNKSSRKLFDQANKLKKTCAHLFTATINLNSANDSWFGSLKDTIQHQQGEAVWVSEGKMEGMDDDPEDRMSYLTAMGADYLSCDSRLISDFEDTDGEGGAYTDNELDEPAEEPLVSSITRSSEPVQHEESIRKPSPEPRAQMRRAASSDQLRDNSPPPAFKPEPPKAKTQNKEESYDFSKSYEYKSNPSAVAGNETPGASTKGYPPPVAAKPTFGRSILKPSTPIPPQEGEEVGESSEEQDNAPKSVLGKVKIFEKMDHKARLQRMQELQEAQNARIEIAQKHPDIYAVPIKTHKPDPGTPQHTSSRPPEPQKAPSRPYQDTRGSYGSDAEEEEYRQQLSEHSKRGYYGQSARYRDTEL
Chain of UniProt Q16629 (Q16629 whole entry, looked up): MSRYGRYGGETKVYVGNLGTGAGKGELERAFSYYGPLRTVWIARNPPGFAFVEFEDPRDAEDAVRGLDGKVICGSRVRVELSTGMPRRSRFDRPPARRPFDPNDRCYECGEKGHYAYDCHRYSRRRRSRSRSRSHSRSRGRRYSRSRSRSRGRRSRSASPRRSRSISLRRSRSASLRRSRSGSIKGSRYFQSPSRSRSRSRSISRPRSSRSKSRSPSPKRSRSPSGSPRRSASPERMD

Target	log2 fold change [1]	log2 fold change [2]	log2 fold change [3]	log2 fold change [4]	log2 fold change (Nexturastat A)	log2 fold change (vemurafenib)	log2 fold change [5]	log2 fold change [6]	log2 fold change (givinostat)	log2 fold change (barasertib)	log2 fold change [7]	log2 fold change (volasertib)	log2 fold change [8]	log2 fold change (epoxomicin)	log2 fold change [9]	log2 fold change [10]	log2 fold change [11]	log2 fold change (rosiglitazone)	log2 fold change [12]	log2 fold change [13]
SLIRP (UniProt Q9GZT3)	0.175	0.008	-0.035	0.039	0.286	0.028	-0.031	0.214	0.113	0.019	0.05	0.343	-0.093	0.302	0.015	0.02	0.08	0.058	0.092	0.06
SMAD9 (UniProt O15198)	-0.012	0.029	0.005	0.028	0.04	0.122	0.104	-0.032	0.108	0.054	0.059	-0.417 (active)	-0.137	0.026	-0.006	0.035	0.043	0.13	-0.087	-0.261
TJP2 isoform 7 (UniProt Q9UDY2)	-0.017	-0.006	0.007	-0.014	0.048	0.09	0.101	-0.194	0.071	0.102	-0.128	-0.298	-0.018	0.01	-0.041	-0.083	0.015	0.07	-0.021	-0.094
SRSF7 (UniProt Q16629)	0	0.025	-0.115	-0.112	0.193	-0.043	-0.088	0.114	0.059	-0.105	0.18	0.215	-0.039	-0.171	0.03	0.181	-0.085	-0.172	0.218	0.175
TEX264 (UniProt Q9Y6I9)	0.053	-0.016	-0.008	0.013	0.023	-0.002	-0.049	0.014	0.317	0.032	0.016	0.356	-0.073	0	-0.201	0.499	0.098	0.039	0.182	0.262
TBCD (UniProt Q9BTW9)	0.016	0.003	0.025	0.052	-0.051	0.005	0.02	-0.007	0.012	0.019	-0.061	-0.315 (active)	0.074	-0.012	0.028	-0.002	0.033	0.016	-0.044	-0.094
SMPD4 isoform 4 (UniProt Q9NXE4)	0.022	-0.011	0.075	0.112	0.075	0.02	0.058	-0.034	0.066	0.13	-0.067	-0.076	0.068	-0.008	-0.049	-0.081	0.036	0.075	-0.075	-0.32 (active)
STX17 (UniProt P56962)	-0.036	-0.064	-0.023	0.039	0.126	0.12	0.12	-0.07	0.152	0.011	-0.273	-0.357 (active)	-0.06	0.062	-0.067	0.011	-0.02	0.089	-0.126	-0.278
SYF2 (UniProt O95926)	0.03	0.049	-0.063	-0.133	-0.015	-0.071	-0.134	-0.008	0.031	-0.083	0.196	0.174	-0.096	0.129	-0.01	0.068	-0.044	-0.017	0.039	0.187
STARD9 (UniProt Q9P2P6)	-0.29	0.01	-0.07	-0.048	0.144	-0.161	0.029	-0.035	-0.046	-0.017	-0.024	0.238	-0.029	0.022	0.064	0.008	0.075	0.015	0.507 (active)	-0.098
SSRP1 (UniProt Q08945)	-0.072	-0.049	0.018	0.091	-0.069	0.051	0.062	0.015	0.033	0.059	-0.121	-0.412 (active)	0.052	0.02	-0.073	0.007	0.01	0.052	-0.003	-0.067
TERF2IP (UniProt Q9NYB0)	-0.023	-0.012	0.02	0.013	0.057	0.184	0.001	-0.017	-0.009	0.021	-0.038	-0.205	0.001	0.081	0.02	0.01	0.045	0.016	0.026	-0.039
STIM1 (UniProt Q13586)	0.014	0.003	0.028	0.045	-0.066	-0.006	0.034	-0.015	0.009	0.008	-0.116	-0.206	0.025	0.028	0.004	0.023	0.007	0.037	-0.047	-0.195
TAX1BP1 (UniProt Q86VP1)	0.031	-0.005	-0.014	-0.026	-0.014	-0.003	0.011	-0.055	-0.033	-0.061	-0.144	-0.298 (active)	-0.081	-0.027	0.055	-0.067	0	-0.011	-0.001	0.003
SRRM2 (UniProt Q9UQ35)	-0.022	0.01	-0.067	0.147	0.156	0.068	0.007	0.01	0.082	-0.041	-0.025	0.009	0.046	-0.071	-0.016	-0.072	0.053	0.046	0.062	-0.222
SLC27A2 (UniProt O14975)	0.099	-0.042	-0.032	-0.032	-0.013	0.029	0.073	0.008	-0.004	0	-0.094	-0.408 (active)	0	-0.05	0.277 (active)	-0.064	0.016	-0.032	-0.092	0.313 (active)

Source: the supplement of paper PMC10849652
